Measured values taken from PubChem BioAssay AID2289 (National Center for Advancing Translational Sciences (NCATS), 2010).
About 3,300 (0.97%) of roughly 340,000 compounds were called active. Inconclusive results (about 9%) are left out. Calls come from the whole dose curve; as a rule, active = well fitted inhibition curve with a large enough effect; inconclusive = small, poorly fitted or top-dose-only effect, or effect the other way; inactive = flat fitted curve, though single readings scatter. Some of the results follow.

Experiment: qHTS Assay for Modulators of miRNAs and/or Inhibitors of miR-21; note: nearly all actives have a fitted effect of over 55% in size
Conditions: HeLa miR-21-FLuc reporter, luciferase luminescence, 48 h; actives lower the signal
Summary of the method: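 HeLa cells endogenously expressing miR-21, stably carrying CMV-driven firefly luciferase with a downstream miR-21 binding site, 2000 cells/well. Titrations up to approximately 40 uM, 48 hours; luciferase luminescence read.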
Potency is the fitted concentration of half-maximal effect.

| Structure (SMILES) | Potency |
| --- | --- |
| O=[N+]([O-])c1ccccc1COc1ccc(Cl)c2cccnc12 | 0.293 µM (active) |
| COc1ccc(-c2coc3cc(O)cc(O)c3c2=O)cc1OC | 13.1 µM (active) |
| O=C(CCCc1ccccc1)c1ccccc1 | 2.07 µM (active) |
| CCC(CC)c1nnc(NC(=O)c2ccc3c(c2)OCO3)s1 | 7.36 µM (active) |
| COc1ccccc1OCC(=O)Nc1ccc2c(c1)OCO2 | 18.5 µM (active) |
| COc1ccccc1N1CCN(/N=C/c2cccc(Cl)c2)CC1 | 6.56 µM (active) |
| CCCCOc1ccc(CSc2nncn2N)cc1 | 14.7 µM (active) |
| O=C(Nc1ccc(F)cc1)c1c(Cl)nc2ccccn12 | 16.5 µM (active) |
| Clc1cccc(CSc2ncn(-c3ccccc3)n2)c1 | 16.5 µM (active) |
| CN(C)/C=C(/C(=O)c1ccc(Cl)cc1)S(=O)(=O)c1ccccc1 | 18.5 µM (active) |
| CN(C)c1ccc(N=Nc2cccc(F)c2)cc1 | 2.07 µM (active) |
| O=C(N/N=C\c1ccco1)Nc1cccc(Cl)c1 | 1.85 µM (active) |
| CCN(CC)c1ccc(/C=C(\C#N)C(N)=O)cc1 | 14.7 µM (active) |
| O=C(Nc1ccc2c(c1)CCC2)c1ccc(Br)s1 | 0.261 µM (active) |
| Cc1ccc(Cl)c(OCC(=O)Nc2cccnc2)c1 | 3.29 µM (active) |
| COCC1CCN(C(=O)c2cc(COc3cc(C)c(Cl)c(C)c3)on2)C1 (stereo not given) | 13.1 µM (active) |
| Clc1ccc(OCc2cn3ccccc3n2)c2ncccc12 | 6.56 µM (active) |
| Cc1ccc(-c2cc(C(=O)Nc3cccnc3)[nH]n2)c(O)c1C | 2.93 µM (active) |
| C=CCn1c(NCc2ccc3c(c2)OCO3)nc2ccccc21 | 9.27 µM (active) |
| Cc1cc(Cl)c2oc(C(=O)N(C)CC3CCOCC3)c(C)c2c1 | 14.7 µM (active) |
| O=c1c(Br)c(N2CCCC2)cnn1-c1ccccc1 | 1.85 µM (active) |
| N#Cc1ccccc1OCc1nnc(-c2ccccc2Br)o1 | 1.31 µM (active) |
| CCS(=O)(=O)c1ccc2oc(Nc3ccccc3Br)nc2c1 | 2.07 µM (active) |
| COc1ccccc1-c1cc(C(=O)N2CCOCC2)no1 | 2.93 µM (active) |
| Brc1ccc(-c2cn3cc(Cc4ccccc4)sc3n2)cc1 | 0.329 µM (active) |
| COc1ccc(NC(=O)n2ncc3cc(Cl)ccc32)cc1OC | 8.26 µM (active) |
| Cc1cc(N2CCOCC2)n2ncc(-c3ccccc3Cl)c2n1 | 1.65 µM (active) |

| Structure (SMILES) | Potency |
| --- | --- |
| Cc1ccc2c(CNCc3ccco3)cc(=O)oc2c1 | 9.27 µM (active) |
| O=C(Nc1nnc(S(=O)(=O)N2CCCC2)s1)c1ccc(F)cc1 | 3.69 µM (active) |
| Cc1[nH]c2ccc(C(=O)N3CCCCC3)cc2c1C | 2.07 µM (active) |
| CCCNC(=O)/C=C/c1ccc(C(C)C)cc1 | 16.5 µM (active) |
| CN(Cc1ccsc1)C(=O)CCc1nnc(CCCc2ccccc2)o1 | 11.7 µM (active) |
| O=C(NC12CC3CC(CC(C3)C1)C2)c1ccc(-c2ccc(Br)cc2)o1 | 7.36 µM (active) |
| COc1ccc(-c2nnc(SCC(=O)c3cccs3)o2)c(OC)c1 | 6.56 µM (active) |
| CNc1oc(/C=C/c2ccccc2)nc1C#N | 3.29 µM (active) |
| Cc1ccc2oc(C(=O)N3CCCCCC3)c(C)c2c1 | 6.56 µM (active) |
| c1cn2c(NC3CCCC3)c(-c3ccc(N4CCOCC4)cc3)nc2cn1 | 6.56 µM (active) |
| C=CCOc1cccc(/C=C/c2nc3ccccc3c(=O)[nH]2)c1 | 0.826 µM (active) |
| O=C(Nc1cc2c(cc1Cl)OCCCO2)c1ccco1 | 3.69 µM (active) |
| CN(C)CCCNc1cc(C(C)(C)C)nc2c(-c3ccccc3)cnn12 | 2.93 µM (active) |
| Cc1cc(NC(=O)CSc2nc3c(cc2C#N)CCCC3)no1 | 1.47 µM (active) |
| C/C(=N\NC(=O)c1cccc(N/N=C(\C)c2ccco2)c1)c1ccco1 | 6.56 µM (active) |
| Cc1ccc(NC(=O)CNCc2cccs2)c(Br)c1 | 14.7 µM (active) |
| CN(C)C(=O)c1ccc(-c2cc(C(F)(F)F)nn2C)s1 | 6.56 µM (active) |
| Cc1ccc(SCC(=O)c2ccc[nH]2)cc1 | 13.1 µM (active) |
| O=C(COC(=O)c1cccs1)c1ccc2c(c1)OCCO2 | 3.69 µM (active) |
| COc1ccc(C(=O)Nc2nnc(SCC(=O)Nc3ccc(NC(C)=O)cc3)s2)c(OC)c1 | 0.0656 µM (active) |
| COc1ccc(-c2c(C)c3ccc(O)cc3oc2=O)cc1 | 9.27 µM (active) |
| Clc1ccc(-c2nc(-c3cnccn3)no2)cc1 | 0.521 µM (active) |
| O=C(/C=C/Nc1ccc(F)c(F)c1)c1ccc(Br)cc1 | 1.85 µM (active) |
| C/C(=N/Nc1ccc(C(=O)O)cc1)c1ccc(O)c(O)c1O | 18.5 µM (active) |
| O=[N+]([O-])c1ccccc1/C=N/OCc1ccccc1 | 14.7 µM (active) |
| N/C(=N\OC(=O)COc1ccc(Br)cc1Cl)c1ccncc1 | 0.927 µM (active) |
| Cc1c(C(=O)OC2CCCC2C)[nH]c2c1C(=O)CCC2 (stereo not given) | 6.56 µM (active) |

| Structure (SMILES) | Potency |
| --- | --- |
| N#Cc1nc(/C=C/c2ccccc2)oc1NCCCN1CCOCC1 | 10.4 µM (active) |
| O=C(N/N=C1\CCc2ccccc21)c1ccccc1Cl | 1.85 µM (active) |
| COC(=O)c1ccc(COc2ccc(C)c(C)c2)o1 | 14.7 µM (active) |
| COc1ccc(CCNc2ncccc2C#N)cc1OC | 6.56 µM (active) |
| CC(=O)c1sc2nc(-c3cccs3)ccc2c1N | 14.7 µM (active) |
| O=[N+]([O-])c1ccccc1-c1nc(-c2ccc(Br)o2)no1 | 1.47 µM (active) |
| O=c1sc2ccccc2n1CCCOc1ccccc1 | 4.14 µM (active) |
| O=C(N/N=C/C(Cl)=C\c1ccccc1)c1ccco1 | 3.69 µM (active) |
| Fc1ccc(/C=N/Nc2ncnc3nc[nH]c23)cc1F | 4.14 µM (active) |
| COc1ccc(-c2c(C)nc3c(-c4ccsc4)cnn3c2N)cc1 | 0.414 µM (active) |
| CC(=O)c1cccc(OCc2cc(C(=O)N3C[C@H]4CC[C@H]3C4)no2)c1 | 5.21 µM (active) |
| C/C(=N/NC(=O)c1ccccc1)C(=O)O | 2.93 µM (active) |
| O=C(NCCCN1CCOCC1)c1cc(-c2ccccc2)on1 | 18.5 µM (active) |
| CCN1CCN(c2ccc(NC(=O)c3ccccc3F)cc2Cl)CC1 | 2.93 µM (active) |
| COc1ccc(-c2nnc(SCC(=O)Nc3cccc(F)c3)s2)cc1 | 13.1 µM (active) |
| S=C(c1ccc(-c2ccccc2Cl)o1)N1CCCCC1 | 3.29 µM (active) |
| O=C(Nc1cccnc1)c1cc(-c2cc(Cl)ccc2O)n[nH]1 | 2.33 µM (active) |
| O=C(c1ccc(COCC(F)(F)F)cc1)N1CCN(c2ccccn2)CC1 | 14.7 µM (active) |
| C=CCn1c(SCC(=O)NCC)nnc1-c1cc2c(s1)CCC(CC)C2 (stereo not given) | 7.36 µM (active) |
| CN(c1ccccc1)c1nc2ccsc2c(=O)s1 | 12.6 µM (active) |
| COc1ccccc1C(=O)OCc1cc(=O)n2nc(C3CC3)sc2n1 | 13.1 µM (active) |
| Cc1ccc(N=C2NC(=O)/C(=C\c3cccs3)S2)cc1C | 10.4 µM (active) |
| CCOC(=O)c1ccc2c(c1)nc(-c1ccccn1)n2CC | 1.65 µM (active) |
| O=C(CCSc1ccccc1Cl)Nc1cccc([N+](=O)[O-])c1 | 11.7 µM (active) |
| Cc1nonc1C1CCCN1C(=O)c1cc(COc2ccc(F)cc2F)on1 (stereo not given) | 4.14 µM (active) |
| CN(CCC#N)C(=O)c1cc2c(s1)-c1ccccc1SC2 | 4.14 µM (active) |
| O=C(Nc1ncc(Cc2cccc(Cl)c2Cl)s1)C1CCCO1 (stereo not given) | 7.36 µM (active) |

| Structure (SMILES) | Potency |
| --- | --- |
| COc1cccc(C(=O)Nc2cc3c(cc2Cl)OCCCO3)c1 | 0.826 µM (active) |
| COc1ccc(Cn2c(C3CC3)nc3ccc(NC(=O)C4CC4)cc3c2=O)cc1 | 1.47 µM (active) |
| Nc1ccc2c(c1)sc1ccccc12 | 6.56 µM (active) |
| COc1cc(Cl)ccc1OCc1cc(C(=O)N2C[C@H]3CC[C@H]2C3)no1 | 5.21 µM (active) |
| CCOC(=O)c1c(C)[nH]c(N=Nc2cccc(OC)c2)c1C | 0.927 µM (active) |
| COc1ccccc1NC(=O)c1ccc2[nH]c(C)c(C)c2c1 | 5.21 µM (active) |
| O=C(Nc1ccccc1)c1ccc(-c2ccccc2Cl)o1 | 3.69 µM (active) |
| COc1ccc(Br)c(-c2nnc(CS(=O)(=O)c3ccccc3)o2)c1 | 14.7 µM (active) |
| Cc1cc(C(=O)N/N=C/c2ccccc2)c(C)o1 | 6.56 µM (active) |
| O=C(COc1ccccc1[N+](=O)[O-])Nc1ccc2c(c1)OCO2 | 3.29 µM (active) |
| O=C(c1ccco1)N1CCN(C(c2ccccn2)c2nnnn2C2CCCC2)CC1 (stereo not given) | 7.36 µM (active) |
| Cn1cc(C(=O)Nc2ccc3c(c2)CCC3)cn1 | 7.36 µM (active) |
| c1ccc2c(c1)ccc1nnc(SCc3ccc4c(c3)OCCO4)n12 | 16.5 µM (active) |
| Cc1nn(-c2nc3ccccc3[nH]2)c(N)c1-c1ccccc1 | 0.414 µM (active) |
| CCN(CC)N=Nc1[nH]nc2nc(C)cc(C)c12 | 16.5 µM (active) |
| COc1ccc2nc(SCC(C)=O)c(C#N)cc2c1 | 0.165 µM (active) |
| O=C(Cc1ccccc1[N+](=O)[O-])NCc1ccc(Cl)cc1 | 14.7 µM (active) |
| Cc1cccc(-n2cnc(C(=O)NC3CCCCCC3)c2)n1 | 3.69 µM (active) |
| N/C(=N\NC(=O)Nc1ccccc1)c1ccccn1 | 2.61 µM (active) |
| COc1ccc(-c2noc(-c3cccc(OC)c3OC)n2)cc1OC | 2.93 µM (active) |
| CC1CCN(c2nc3ccc(C(=O)NCCCN4CCCCC4C)cc3s2)CC1 (stereo not given) | 0.0656 µM (active) |
| COc1ccc(-n2cnc3cc(N)ccc32)cc1 | 14.7 µM (active) |
| Cc1csc(NC(=S)NC(=O)c2ccccc2)n1 | 1.31 µM (active) |
| CCc1cc(C(=O)NNC(=S)Nc2ccccc2C)cs1 | 2.07 µM (active) |
